Assay outcomes (PubChem)
Compounds with a hit are over-represented: about 3.1% of the library has one in this group of screens.
Rtt109 HAT inh: inhibitors of Candida albicans Rtt109/Vps75 histone acetyltransferase. purified Rtt109/Vps75, ThioGlo CoA-SH fluorescence, 4 h. inhibition, % at 34.9 µM. 330,000 tested, 0.16% active. AID 540336;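 active = inhibition of at least 50% in every replicate; inconclusive = best replicate reaches 50% inhibition but some replicates fall short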
Target sequence (Q5AAJ8 whole entry, looked up): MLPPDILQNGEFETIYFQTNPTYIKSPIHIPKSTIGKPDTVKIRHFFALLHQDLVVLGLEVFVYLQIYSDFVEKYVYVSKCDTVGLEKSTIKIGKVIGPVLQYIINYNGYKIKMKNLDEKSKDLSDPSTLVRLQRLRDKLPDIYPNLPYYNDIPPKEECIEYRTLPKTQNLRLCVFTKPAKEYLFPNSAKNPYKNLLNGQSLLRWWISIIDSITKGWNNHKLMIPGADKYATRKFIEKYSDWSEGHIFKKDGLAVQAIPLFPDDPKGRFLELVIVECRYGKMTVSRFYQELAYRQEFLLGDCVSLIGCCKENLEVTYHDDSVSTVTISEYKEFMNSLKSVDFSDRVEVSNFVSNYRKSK
Wnt bcat act: activators of Wnt/beta-catenin signaling; Wnt/beta-catenin reporter cell assay, activator, plate reader; activation, % at 9.35 µM; 300,000 tested, 1.2% active; in the data active = activation above about 30%, passing the limit was not always enough; inconclusive = no clear call, values can overlap the other calls
C2C12 statin: suppressors of simvastatin-induced myotoxicity in C2C12 myotubes | ATP luminescence, 48 h; scaled: DMSO 0, geranylgeraniol control 100 | rescue of ATP level, % at 7.49 µM | 330,000 tested, 0.78% active | AID 602340;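 active = mean ATP rescue above about 67%, or every replicate alone reaching that limit, limit read from the data, passing the limit was not always enough; inconclusive = no clear call, values can overlap the other calls; inactive = mean under the limit and some replicate under it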;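 also: myotubes were challenged with 10 µM simvastatin during compound exposure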
MITF TRPM1 HTS: MITF TRPM1 promoter activation in melanoma cells; activation, % at 12.5 µM; 300,000 tested, 0.75% active; AID 588334; SK-MEL-5 TRPM1-promoter luciferase, 24 h; % of positive control, neutral wells = 0;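 active = mean activation of at least 80% with every replicate also reaching 80%; inconclusive = mean reaches 80% but some replicate falls short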
esBAF inh: SWI/SNF esBAF complex inhibition. reporter increase, % at 12.5 µM. mouse ES cells, Bmi1-luciferase knock-in reporter, 24 h; 100% = twice the neutral-well signal. 350,000 tested, 2% active. AID 602393; in the data active = activation above about 40%; inconclusive = no clear call, values can overlap the other calls;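 also: a rise in the Bmi1 reporter signal indicates esBAF inhibition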
Numbers stand for hits; – = inactive; ? = inconclusive; · = no result given.

SMILES | Rtt109 HAT inh | Wnt bcat act | C2C12 statin | MITF TRPM1 HTS | esBAF inh
CC(=NNc1ccc([N+](=O)[O-])cn1)c1ccc(N)cc1 | – | – | – | – | 97
COc1ccccc1-c1cn(CC[C@@H]2CC[C@@H](NC(=O)C3CCOCC3)[C@@H](CO)O2)nn1 | · | · | – | · | –
CCOC(=O)C1CCN(CCC(=O)Nc2ccc(C)c(C)c2)CC1 | – | 45.8 | · | – | ·
CCCc1cc(NCCCn2ccnc2)n2nc(C)c(-c3ccccc3)c2n1 | – | 32.2 | · | – | ·
O=C(CC(=O)c1cc(Cl)ccc1O)c1ccccc1 | – | – | – | – | 49.3
C[C@@H]1CN([C@@H](C)CO)C(=O)c2cc(NC(=O)c3ccncc3)ccc2O[C@H]1CN(C)C(=O)Nc1ccc(C(F)(F)F)cc1 | · | · | – | · | –
CC(C)CC#Cc1ccc2c(c1)O[C@@H](CN(C)C(=O)C1CC1)[C@H](C)CN([C@H](C)CO)S2(=O)=O | · | · | – | · | ·
O=c1[nH]c2ccccc2cc1-c1nnn(-c2ccccc2)n1 | – | – | – | – | –
CCCCOc1cccc(/C=N/NC(=O)c2csc(C)c2C)c1 | – | · | – | – | –
Cc1scc(C(=O)N/N=C/c2ccc(Cl)s2)c1C | – | 58 | · | – | ·
COc1ccc(OCC(=O)N/N=C(\C)c2ccc(-n3ccnc3)cc2)cc1 | – | – | – | – | –
C[C@H](CO)N1C[C@H](C)[C@@H](CN(C)Cc2ccc(Oc3ccccc3)cc2)Oc2ccc(NC(=O)Nc3ccccc3)cc2CC1=O | · | · | 79 | · | –
C[C@H](CO)N1C[C@H](C)[C@H](CN(C)C(=O)Nc2ccccc2)Oc2ccc(NC(=O)Nc3ccccc3)cc2CC1=O | · | · | – | · | –
O=C(O)c1ccc(N2C(=O)C3ON(c4ccccc4)C(c4ccccc4F)C3C2=O)cc1 (stereo not given) | – | – | – | · | –
CC(C)Cc1cc(C(=O)Nc2ccc3c(c2)OCO3)no1 | – | 58 | – | – | –
CCCN1CCN(CCCNC(=O)c2ccc3nc(N4CCCCC4)sc3c2)CC1 | – | – | – | – | 77
Cc1cccc(-n2ncc3c(NCCc4ccc(S(N)(=O)=O)cc4)ncnc32)c1 | – | – | 105 | – | –
CO[C@H]1CN(C)C(=O)c2ccc(NC(=O)C3CC3)cc2OC[C@@H](C)N(C)C[C@@H]1C | · | · | – | · | –
C[C@@H]1CCCCO[C@@H](CN(C)S(=O)(=O)c2cccs2)[C@@H](C)CN([C@@H](C)CO)C(=O)c2cc(NC(=O)NC3CCCCC3)ccc2O1 | · | · | · | · | –
O=C(Nc1ccc2c(c1)OCCO2)C(c1ccncc1)n1c(=O)c(-c2cc3ccccc3[nH]2)nc2ccccc21 (stereo not given) | · | 53.3 | · | · | ·
C[C@H]1CN([C@@H](C)CO)C(=O)c2cccc(NS(=O)(=O)c3ccc(F)cc3)c2O[C@@H]1CN(C)S(=O)(=O)c1ccc(F)cc1 | · | · | – | · | –
C[C@H](CO)N1C[C@H](C)[C@@H](CN(C)Cc2ccc(Oc3ccccc3)cc2)Oc2ccc(NC(=O)Nc3cccc4ccccc34)cc2CC1=O | · | · | 74 | · | –
O=S(=O)(NN=C1CCCCC1)c1ccccc1 | – | – | 115 | – | –
CC(C)NC(=O)N(C)C[C@H]1Oc2c(NS(=O)(=O)c3ccccc3)cccc2C(=O)N([C@@H](C)CO)C[C@H]1C | · | · | – | · | –
C[C@@H](NC(=O)C[C@H]1C[C@H]2c3cc(NC(=O)Nc4ccccc4F)ccc3O[C@H]2[C@H](CO)O1)c1ccccc1 | · | · | – | · | –
SMILES | Rtt109 HAT inh | Wnt bcat act | C2C12 statin | MITF TRPM1 HTS | esBAF inh
CC(=O)N(C)C[C@@H]1Oc2ncc(-c3cccnc3)cc2C(=O)N([C@@H](C)CO)C[C@H]1C | · | · | – | · | –
O=Cc1ccc(OCC(=O)N2CCc3ccccc32)c(Br)c1 | – | – | – | – | –
CC(C)(C)c1nnc(NC(=O)c2ccc3c(c2)OCO3)s1 | – | ? | · | 121.2 | ·
N#Cc1ccccc1OCC(=O)NC(=O)NCc1ccco1 | – | – | · | 116.1 | ·
CCCCCCCCCCCCCCCCn1cc[n+](C)c1 | 95 | – | · | – | ·
O=C(Nc1ccccc1)SC1CCCCC1 | – | – | – | – | 83
N#C/C(=C/c1ccccc1)C(=O)NCc1ccccc1 | – | – | – | – | –
C/C(=N/NC(=O)OC(C)(C)C)c1ccco1 | – | ? | · | – | ·
CCCCN(CCCC)c1nn[nH]n1 | – | – | 96.2 | – | ·
C/C(=N\OCc1ccc(C#N)cc1)c1ccccc1 | – | – | · | 88.3 | ·
Cc1ccc(OCc2ccc(C(=O)NN)o2)c([N+](=O)[O-])c1 | – | – | · | · | ·
Cn1cc(C(=O)Nc2ccc(F)c(F)c2)cn1 | – | – | 90 | · | –
COC(=O)c1sccc1N/N=C/c1ccc(OC)c(OC)c1OC | – | – | – | – | 52
CC(C)(C)c1ccc(CCC2OCC(C[N+]3(C)CCOCC3)O2)cc1 (stereo not given) | – | 31.5 | · | · | ·
CO[C@@H]1CN(C)C(=O)c2cc(NS(C)(=O)=O)ccc2OC[C@@H](C)N(C(=O)NC(C)C)C[C@H]1C | · | · | – | · | –
Cc1csc(N/N=C/c2ccc([N+](=O)[O-])cc2)n1 | – | – | – | · | 52.6
CCC(=O)N1C[C@H](C)[C@H](OC)CN(C)C(=O)c2ccc(NC(=O)Nc3ccc(Cl)cc3)cc2OC[C@@H]1C | · | · | – | · | –
CC(NC(=O)c1ccc(F)cc1)C(c1cccs1)N1CCN(C)CC1 (stereo not given) | – | – | · | – | ·
COc1ccccc1C(=O)Nc1ccc(NC(=O)c2ccco2)cn1 | – | – | – | 92.0 | 64.2
Cc1noc(C)c1S(=O)(=O)Nc1cccc2c1O[C@H](CN(C)S(C)(=O)=O)[C@H](C)CN([C@H](C)CO)C2=O | · | · | – | · | –
Cc1ccc(-c2nnc(-c3ccc4ccccc4c3)o2)cc1 | – | – | – | – | 54
CC1Cc2ccccc2N1C(=O)C1CCN(S(=O)(=O)Cc2ccccc2)CC1 (stereo not given) | – | – | 103 | – | –
CC(C)(C)C(=O)Nc1ccc(NC(=O)c2ccco2)nc1 | – | – | – | – | –
Cc1nnc(NCc2ccco2)s1 | – | – | – | – | –
Cc1ccc2c(c1)-c1c(cnn1CC(=O)O)CO2 | – | · | 92.4 | – | –
SMILES | Rtt109 HAT inh | Wnt bcat act | C2C12 statin | MITF TRPM1 HTS | esBAF inh
COc1ccc(OCc2cc(C(=O)N3C[C@H]4CC[C@H]3C4)no2)c(Cl)c1 | – | – | – | 83.6 | 61.3
CCOC(=O)c1ccc(-c2ccc(/C=N/NC(=O)c3cncc(Br)c3)o2)cc1 | · | – | – | · | –
Cc1nnc(NC(=O)c2ccc(S(=O)(=O)N3CCCCC3)cc2)s1 | – | 62.6 | – | – | –
C[C@@H]1CCCCO[C@@H](CN(C)CC2CCCCC2)[C@@H](C)CN([C@H](C)CO)C(=O)c2cc(NC(=O)NC3CCCCC3)ccc2O1 | · | · | ? | · | –
CCc1cccc(NC(=O)CCc2c(C)nn(-c3ccc(N4CCCCC4)nn3)c2C)c1 | – | – | – | – | –
COc1ccccc1-c1cnn2c(NC3CCCC3)cc(C)nc12 | – | – | – | 139.9 | 61.8
Cc1ccc(-c2nc(C#N)c(N3CCCCC3)o2)cc1 | – | – | – | – | –
